According to the supplement of paper PMC9262897, “Low-cost anti-mycobacterial drug discovery using engineered E. coli” (Nature Communications, 2022):
Counter-ions that a name gives are not always drawn. ± gives the standard deviation of the averaged measurements.

What follows are molecules tested on E. coli TESEC Alr+ wild-type control (assay: growth (OD600 after 10 h); higher = more growth (less inhibition)). Conditions: compound 0.1 mM; raw OD600 reference: median of DMSO wells 0.49, cell-free background 0.052.
Method: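 TESEC Mtb Alr E. coli (ΔaraC ΔtolC ΔentC Δalr ΔdadX, arabinose-inducible Mtb Alr) or the Alr+ wild-type control strain, grown in defined M9-fructose medium without D-alanine in 96-well plates with Prestwick library compounds at 0.1 mM and 1% DMSO. Low Alr induction is 0.1 µM arabinose and high induction is 10 mM arabinose.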
`C[C@@H](O)[C@H]1C(=O)N2C(C(=O)O)=C(SCCNC=N)C[C@H]12` [Imipenem] was tested, and the growth was 0.271 ± 0.022.
`CC(C)c1c(C(=O)Nc2ccccc2)c(-c2ccccc2)c(-c2ccc(F)cc2)n1CC[C@@H](O)C[C@@H](O)CC(=O)O` [Atorvastatin] gave a growth of 0.217 ± 0.011.
`Cc1cc2c(cc1S(N)(=O)=O)S(=O)(=O)CCC2` [Meticrane] showed a growth of 0.423 ± 0.008.
`CN(C)CCN1C(=O)c2ccccc2N(C)c2ccccc21` [Dibenzepine hydrochloride] gave a growth of 0.608 ± 0.13.
`C[C@H](CS)C(=O)N1CCC[C@H]1C(=O)O` [Captopril] gave a growth of 0.475 ± 0.059.
`CS(=O)(=O)c1ccc(C2=C(c3ccccc3)C(=O)OC2)cc1` [Rofecoxib] gave a growth of 0.455 ± 0.041.
`CC(=O)SCC(Cc1ccccc1)C(=O)NCC(=O)OCc1ccccc1` (stereo not given) [Racecadotril] showed a growth of 0.502 ± 0.028.
Molecule `O=P(O)(O)C(O)(Cn1ccnc1)P(=O)(O)O` [Zoledronic acid hydrate] has a growth of 0.596 ± 0.074.
`CC(=O)Oc1cc(C(F)(F)F)ccc1C(=O)O` [Triflusal] gave a growth of 0.555 ± 0.033.
Molecule `Cc1[nH]c(=O)c(C#N)cc1-c1ccncc1` [Milrinone] has a growth of 0.636 ± 0.046.
Work on `CCN(CC)C(=O)C1(c2ccccc2)CC1CN` (stereo not given) [Milnacipran hydrochloride] yielded a growth of 0.547 ± 0.052.
`CCn1cc(C(=O)O)c(=O)c2cc(F)c(N3CCNCC3)nc21` [Enoxacin] was tested, and the growth was 0.05513 ± 0.00042.
For `Cc1ccc(-c2ncc(Cl)cc2-c2ccc(S(C)(=O)=O)cc2)cn1` [Etoricoxib], the growth was 0.388 ± 0.0074.
`Cc1noc(NS(=O)(=O)c2ccc(N)cc2)c1C` [Sulfisoxazole] was tested, and the growth was 0.588 ± 0.015.
For `CN1CCCN=C1/C=C/c1cccs1` [Pyrantel tartrate], the growth was 0.458 ± 0.043.
For `CN1CCc2c(c3ccccc3n2Cc2ccccc2)C1` [Mebhydroline 1,5-naphtalenedisulfonate], the growth was 0.4471 ± 0.0035.
Molecule `CC[N+](CC)(CC)CCC(O)(c1ccccc1)C1CCCCC1` (stereo not given) [Tridihexethyl chloride] has a growth of 0.437 ± 0.045.
`CNCCC(Oc1ccccc1OC)c1ccccc1` (stereo not given) [Nisoxetine hydrochloride] showed a growth of 0.566 ± 0.12.
Work on `O=C(O)Cc1ccccc1Nc1c(Cl)cccc1Cl` [Diclofenac sodium] yielded a growth of 0.436 ± 0.0056.
For `CCC1(c2ccccc2)C(=O)NCNC1=O` [Primidone], the growth was 0.567 ± 0.028.
`C[C@@H]1CCC[C@H](C)N1NC(=O)c1ccc(Cl)c(S(N)(=O)=O)c1` [Clopamide] was tested, and the growth was 0.581 ± 0.048.
In the case of `CCCCC(C)(O)C/C=C/[C@H]1[C@H](O)CC(=O)[C@@H]1CCCCCCC(=O)OC` (mixture of isomers) [Misoprostol], the growth is reported as 0.518 ± 0.094.
For `CC(C)(Sc1cc(C(C)(C)C)c(O)c(C(C)(C)C)c1)Sc1cc(C(C)(C)C)c(O)c(C(C)(C)C)c1` [Probucol], the growth was 0.583 ± 0.039.
`CCOC(=O)[C@H](CCc1ccccc1)N[C@@H](C)C(=O)N1CCC[C@H]1C(=O)O` [Enalapril maleate] gave a growth of 0.499 ± 0.024.
With `CCN(CC)CCc1nc(-c2ccccc2)no1` [Oxalamine citrate salt] the growth was 0.537 ± 0.036.
`Clc1ccc(CO/N=C(\Cn2ccnc2)c2ccc(Cl)cc2Cl)c(Cl)c1` [Oxiconazole Nitrate] gave a growth of 0.0828 ± 0.0028.
`CNC(=C[N+](=O)[O-])NCCSCc1ccc(CN(C)C)o1` [Ranitidine hydrochloride] gave a growth of 0.485 ± 0.064.
Work on `C[N+](C)(C)CCCCCC[N+](C)(C)C` [Hexamethonium dibromide dihydrate] yielded a growth of 0.536 ± 0.007.
`CC(C)C(=O)Nc1ccc([N+](=O)[O-])c(C(F)(F)F)c1` [Flutamide] showed a growth of 0.506 ± 0.0074.
`NS(=O)(=O)c1cc2c(cc1Cl)NCNS2(=O)=O` [Hydrochlorothiazide] was tested, and the growth was 0.448 ± 0.062.
Molecule `CN1CCN2c3ncccc3Cc3ccccc3C2C1` (stereo not given) [Mirtazapine] has a growth of 0.468 ± 0.035.
Molecule `Nc1ccc(C(=O)NCC(=O)O)cc1` [Aminohippuric acid] has a growth of 0.6256 ± 0.0055.
`CCOCCn1c(N2CCCN(C)CC2)nc2ccccc21` [Emedastine] showed a growth of 0.514 ± 0.081.
Molecule `CC/C(=C(\c1ccccc1)c1ccc(OCCN(C)C)cc1)c1ccccc1` [Tamoxifen citrate] has a growth of 0.0552 ± 0.015.
Work on `CSc1ccc2c(c1)N(CCC1CCCCN1C)c1ccccc1S2` (stereo not given) [Thioridazine hydrochloride] yielded a growth of 0.0484 ± 0.00036.
`CC[C@H]1OC(=O)C[C@@H](O)[C@H](C)[C@@H](O[C@@H]2O[C@H](C)[C@@H](O[C@H]3C[C@@](C)(O)[C@@H](O)[C@H](C)O3)[C@H](N(C)C)[C@H]2O)[C@@H](CC=O)C[C@@H](C)C(=O)/C=C/C(C)=C/[C@@H]1CO[C@@H]1O[C@H](C)[C@@H](O)[C@@H](OC)[C@H]1OC` [Tylosin] showed a growth of 0.0591 ± 0.00044.
With `Cc1ccc(C(=O)c2cc(O)c(O)c([N+](=O)[O-])c2)cc1` [Tolcapone] the growth was 0.065 ± 0.0022.
Molecule `CCOc1nc2cccc(C(=O)O)c2n1Cc1ccc(-c2ccccc2-c2nnn[nH]2)cc1` [Candesartan] has a growth of 0.642 ± 0.092.
Molecule `CN1CCN(CC(=O)N2c3ccccc3C(=O)Nc3cccnc32)CC1` [Pirenzepine dihydrochloride] has a growth of 0.531 ± 0.061.
Molecule `NS(=O)(=O)c1cc(C2(O)NC(=O)c3ccccc32)ccc1Cl` (stereo not given) [Chlorthalidone] has a growth of 0.545 ± 0.05.
